Experimental data from PubChem BioAssay (NCI).
Where “and” joins values, the source holds several entries; their conditions need not be identical. Identical values can stand only once. The panel holds about 83,000 compounds, 20% with a hit somewhere; the sample as a whole holds those more often.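 Compound tested at a single concentration for 48 hours in 96-well plates; a percent growth value below 10 was scored as active.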 Calls of active or inactive are those of the source.

These compounds were tested on EKVX NSCLC (assay: NCI-60 one-dose screen, 48 h (100 = growth as untreated, 0 = no growth, -100 = all killed)). Settings: 10 µM.
Experimental: Growth inhibition of the EKVX human Non-Small Cell Lung tumor cell line is measured as a screen for anti-cancer activity. Cells are grown in 96 well plates and exposed to the test compound for 48 hours. Compounds are tested at a single concentration, which is 10^-5 M for most compounds. The reported endpoint is percent growth (GI% or GIPRCNT), where numbers from 0 - 100% represent growth inhibition, and numbers from -100% - 0 represent cell death. For example, a value of 40 represents 60% growth inhibition. A value of 0 means no net growth occurred over the course of the experiment. A value of -40 indicates 40% of cells at the beginning of the experiment died by the end of the experiment. A value of -100 means all cells are dead at the end of the experiment.
NCI-60 Human Tumor Cell Lines Screen was performed using the standard one-dose NCI protocol, which is described in more detail at https://dtp.cancer.gov/discovery_development/nci-60/default.htm.
Compounds with GIPRCNT values below 10 were considered active. Activity score was based on GIPRCNT using the following formula: […]
Score is 0 for GIPRCNT values of 100 or above, 50 for GIPRCNT values of 0, and 100 for GIPRCNT values of -100.

Structure (SMILES) | growth
C=C1C(=O)O[C@@H]2C[C@@H](C)[C@@H]3C=CC(=O)[C@@]3(C)[C@@H](O)[C@H]12 | -61% (active)
CCOP(=O)(OCC)/C(C#N)=C/c1ccc(Br)cc1 | 97.6% (inactive)
COc1cc(/C=C\[N+](=O)[O-])ccc1O | 108% (inactive) and 91.7% (inactive)
CC[C@@]1(O)C[C@H](OC2CC(N(C)C)C(O)C(C)O2)c2c(cc3c(c2O)C(=O)c2c(O)ccc(O)c2C3=O)[C@H]1C(=O)OC (stereo not given in full) | -47.8% (active)
O=[N+]([O-])/C=C/c1ccc(Cl)cc1[N+](=O)[O-] | 81.8% (inactive)
CN(CCCl)c1ccc(/C=C/C2=[N+](C)c3ccccc3C2(C)C)cc1 | 54.6% (inactive)
CC(C)c1cc([N+](=O)[O-])cc([N+](=O)[O-])c1O | 110% (inactive)
COc1cc(/C=C/[N+](=O)[O-])cc(Br)c1OC | 103% (inactive)
O=[N+]([O-])/C=C\c1ccc2c(c1)OCO2 | 96.9% (inactive)
C[C@]12CC[C@H]3[C@@H](CCC4=CC(=O)CC[C@@H]43)[C@@H]1CC[C@@H]2OC(=O)N(CCCl)N=O | 119% (inactive)
COc1cc(/C=C(/C)[N+](=O)[O-])ccc1O | 84.6% (inactive)
Cc1cc(C(C)(C)c2ccc(O)c(C)c2)ccc1O | 85.2% (inactive)
C/C(=C\c1ccc(Cl)c(Cl)c1)[N+](=O)[O-] | 94.6% (inactive)
COS(=O)(=O)c1ccccc1 | 112% (inactive)
COc1ccccc1[As]=[As]c1ccccc1OC (stereo not given) | -67.7% (active)
CC(=O)Nc1c2sscc-2n(C)c1=O | -98.8% (active)
C[CH2][Hg][S]c1ccccc1C(=O)O | 63.6% (inactive)
NNc1ccccc1 | 89.6% (inactive)
CC12OOC(c3ccccc31)c1c2ccc2ccccc12 (stereo not given) | -51.5% (active)
Oc1ccccc1-c1ccccc1 | 116% (inactive)

Structure (SMILES) | growth
COc1ccc(/C=C\[N+](=O)[O-])cc1OC | 103% (inactive) and 76.3% (inactive)
COc1cc([N+](=O)[O-])c2ncccc2c1[N+](=O)[O-] | 102% (inactive)
O=C(CBr)Nc1ccccc1 | 111% (inactive)
NC(Cc1ccccc1)c1ccccc1 (stereo not given) | 103% (inactive) and 112% (inactive)
O=S(=O)(F)c1ccc(Cl)cc1 | 110% (inactive)
C#CC1(O)CCC(C(C)(C)C)CC1 (stereo not given) | 118% (inactive)
NC(=O)c1cc([N+](=O)[O-])c(Cl)c([N+](=O)[O-])c1 | 98.3% (inactive)
O=[P+](O)c1ccccc1 | 115% (inactive)
O=[N+]([O-])c1ccc(N(CCO)CCO)c2c1no[n+]2[O-] | -9.06% (active)
CC/C(=C/c1ccc(OC)cc1OC)[N+](=O)[O-] | 79.9% (inactive)
COc1cc2c(cc1OC)C13CCN4CC5=CCOC6CC(=O)N2C1C6C5CC43 (stereo not given) | 105% (inactive) and 114% (inactive)
O=[N+]([O-])/C=C/c1ccc([N+](=O)[O-])cc1 | 78.2% (inactive) and 84.1% (inactive)
O=C(O)c1cc(Cc2ccc(O)c(C(=O)O)c2)ccc1O (tested in a mixture with another compound) | 73.8% (inactive)
O=C1CCC(=O)N1SC(Cl)(Cl)Cl | 117% (inactive)
COc1cc(/C=C/[N+](=O)[O-])cc(OC)c1OC | 73.6% (inactive)
O=[N+]([O-])c1ccc(Br)c([N+](=O)[O-])c1 | 115% (inactive)
C[C@@H]1C[C@@H]([C@H](O)CC2CC(=O)NC(=O)C2)C(=O)[C@@H](C)C1 | 12.4% (inactive)
O=[N+]([O-])c1ccc(N2CCOCC2)c2c1no[n+]2[O-] | 46.5% (inactive)
CN(C)CC1(N)C(=O)NC(=O)NC1=O | 103% (inactive)
CC(C)(C)OOC(=O)/C=C\C(=O)OOC(C)(C)C | 123% (inactive)
